This is part of a sample that, as a whole, favours compounds with a hit. Of some 83,000 tested, about 20% had one in any assay.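 Method: cells in 96-well plates; compound added at one concentration; 48 h incubation; percent growth measured; values under 10 scored active.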 Active and inactive are the calls of the source.
Legend:
Experiment in all cases: NCI-60 one-dose screen, 48 h (100 = growth as untreated, 0 = no growth, -100 = all killed)
Conditions in all cases: 10 µM unless noted
DU-145 prostate = test system: DU-145 prostate
K-562 leukemia = test system: K-562 leukemia
MALME-3M melanoma = test system: MALME-3M melanoma
MDA-MB-231 breast = test system: MDA-MB-231 breast
SF-268 CNS = test system: SF-268 CNS
SF-295 CNS = test system: SF-295 CNS
SF-539 CNS = test system: SF-539 CNS
UACC-257 melanoma = test system: UACC-257 melanoma
M14 melanoma = test system: M14 melanoma
HCT-15 colon = test system: HCT-15 colon
HT29 colon = test system: HT29 colon
SNB-75 CNS = test system: SNB-75 CNS
U251 CNS = test system: U251 CNS
SK-MEL-5 melanoma = test system: SK-MEL-5 melanoma
UACC-62 melanoma = test system: UACC-62 melanoma
LOX IMVI melanoma = test system: LOX IMVI melanoma
SK-MEL-28 melanoma = test system: SK-MEL-28 melanoma
SNB-19 CNS = test system: SNB-19 CNS
PC-3 prostate = test system: PC-3 prostate
RXF 393 renal = test system: RXF 393 renal

Measured: growth

COc1ccc(NS(=O)(=O)c2ccc(C)cc2)c([N+](=O)[O-])c1
inactive: DU-145 prostate 111% | K-562 leukemia 93.2% | MALME-3M melanoma 96.2% | MDA-MB-231 breast 96% | SF-268 CNS 101% | SF-295 CNS 110% | SF-539 CNS 110% | UACC-257 melanoma 98.7% | M14 melanoma 109% | HCT-15 colon 107% | HT29 colon 107% | SNB-75 CNS 105% | U251 CNS 93.3% | SK-MEL-5 melanoma 96.8% | UACC-62 melanoma 86% | LOX IMVI melanoma 95.2% | SK-MEL-28 melanoma 107%

CCOC(=O)c1c(SC)nn(-c2cc(=O)[nH]c3ccc(Br)cc23)c1N
inactive: DU-145 prostate 94.6% | MALME-3M melanoma 105% | MDA-MB-231 breast 110% | SF-268 CNS 90.7% | SF-295 CNS 107% | SF-539 CNS 102% | UACC-257 melanoma 112% | M14 melanoma 109% | HCT-15 colon 106% | HT29 colon 107% | SNB-75 CNS 94% | SNB-19 CNS 101% | U251 CNS 94.1% | PC-3 prostate 94.2% | SK-MEL-5 melanoma 101% | UACC-62 melanoma 102% | LOX IMVI melanoma 90.1% | SK-MEL-28 melanoma 117%

O=C(Nc1ccc(F)cc1)c1c(NC(=O)C(F)(F)F)sc2c1CCCCC2
inactive: DU-145 prostate 16.9% | HCT-15 colon 11.5% | LOX IMVI melanoma 15% | SK-MEL-28 melanoma 12.2%
active: K-562 leukemia 6.57% | MALME-3M melanoma -21.1% | MDA-MB-231 breast -20.4% | SF-268 CNS 4.27% | SF-295 CNS -42.4% | SF-539 CNS -0.67% | UACC-257 melanoma -23.9% | M14 melanoma -3.37% | HT29 colon 5.86% | SNB-75 CNS -23% | PC-3 prostate 3.29% | SK-MEL-5 melanoma -55.6% | UACC-62 melanoma 3.56%

O=C(O)c1ccc[n+](CC(=O)N2CCN(c3cc4c(cc3F)c(=O)c(C(=O)O)cn4C3CC3)CC2)c1
active: MALME-3M melanoma -34%
inactive: DU-145 prostate 96.1% | MDA-MB-231 breast 98.3% | SF-268 CNS 70.1% | SF-295 CNS 116% | SF-539 CNS 69.1% | UACC-257 melanoma 80.1% | M14 melanoma 64.6% | HCT-15 colon 73.4% | HT29 colon 92.9% | SNB-75 CNS 79.4% | SNB-19 CNS 87.1% | U251 CNS 74.7% | PC-3 prostate 87.3% | SK-MEL-5 melanoma 91.7% | UACC-62 melanoma 48.9% | LOX IMVI melanoma 30.2% | SK-MEL-28 melanoma 60.4%

O=c1[nH]c2c(s1)CCCC2CN1CCCCC1 (stereo not given)
inactive: DU-145 prostate 109% | MALME-3M melanoma 107% | MDA-MB-231 breast 133% | SF-268 CNS 98.7% | SF-295 CNS 104% | SF-539 CNS 105% | UACC-257 melanoma 92% | M14 melanoma 90.6% | HCT-15 colon 107% | HT29 colon 95.2% | SNB-75 CNS 83.8% | SNB-19 CNS 110% | PC-3 prostate 91.9% | SK-MEL-5 melanoma 99.8% | UACC-62 melanoma 113% | LOX IMVI melanoma 95.5% | SK-MEL-28 melanoma 99.3%

O=C1Nc2c(ccc(Cl)c2Cl)/C1=C/c1ccccn1
active: UACC-257 melanoma -20.9%
inactive: DU-145 prostate 104% | MALME-3M melanoma 85.5% | MDA-MB-231 breast 84.7% | SF-268 CNS 84.8% | SF-295 CNS 107% | SF-539 CNS 92.8% | M14 melanoma 69.9% | HCT-15 colon 70.9% | HT29 colon 78.5% | SNB-75 CNS 84.6% | SNB-19 CNS 84.5% | U251 CNS 85% | PC-3 prostate 75.2% | SK-MEL-5 melanoma 83.1% | UACC-62 melanoma 70.5% | LOX IMVI melanoma 43.9% | SK-MEL-28 melanoma 105%

Cc1cc2nc(-c3ccccc3)c(-c3ccccc3)nc2cc1C
inactive: DU-145 prostate 112% | MALME-3M melanoma 113% | MDA-MB-231 breast 94.5% | RXF 393 renal 111% | SF-268 CNS 116% | SF-295 CNS 90% | SF-539 CNS 109% | UACC-257 melanoma 117% | M14 melanoma 113% | HCT-15 colon 98.1% | HT29 colon 116% | SNB-75 CNS 114% | SNB-19 CNS 104% | U251 CNS 105% | PC-3 prostate 106% | SK-MEL-5 melanoma 92.4% | UACC-62 melanoma 85.5% | LOX IMVI melanoma 100% | SK-MEL-28 melanoma 105%

Cn1c(COC(=O)NCCc2ccccn2)nc2c(N3CCOCC3)nc(Cl)nc21
inactive: SF-268 CNS 46% | SF-295 CNS 71.7% | UACC-257 melanoma 18.1% | SNB-75 CNS 14.5% | UACC-62 melanoma 11.1%
active: DU-145 prostate 8% | K-562 leukemia 2.75% | MALME-3M melanoma -71.2% | MDA-MB-231 breast -64.5% | SF-539 CNS -19.8% | M14 melanoma -59.2% | HCT-15 colon -42.2% | HT29 colon 0.156% | U251 CNS 9.11% | SK-MEL-5 melanoma 3.6% | LOX IMVI melanoma -83.7% | SK-MEL-28 melanoma -90.8%

CCC(=O)c1ccc(O)c(OC)c1
inactive: DU-145 prostate 113% | MALME-3M melanoma 104% | MDA-MB-231 breast 92% | RXF 393 renal 111% | SF-268 CNS 104% | SF-295 CNS 105% | SF-539 CNS 111% | UACC-257 melanoma 85.7% | M14 melanoma 101% | HCT-15 colon 111% | HT29 colon 103% | SNB-75 CNS 100% | SNB-19 CNS 95.9% | U251 CNS 93.9% | PC-3 prostate 92.4% | SK-MEL-5 melanoma 98.6% | UACC-62 melanoma 95.5% | LOX IMVI melanoma 102% | SK-MEL-28 melanoma 97.8%

Reference: PubChem BioAssay (NCI)
